According to PubChem BioAssay AID1159580 (chemical genetic matrix, 2015):
Several values for one entry are separate records, joined by “and”; a condition that tells them apart may be missing. Equal values may be shown once. The campaign covered roughly 5,500 compounds. About 2,000 (36%) were called active. Inconclusive results (about 18%) are left out. No stated cut-off is given here; in the data, active means normalized growth mostly below about 0.91 (no sharp cut-off); inconclusive means no clear call, values can overlap the other calls; inactive means mostly above about 0.92. The list shows a part of the results.

Assay: chemical genetic growth profiling, strain panel (AID 1159580);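 further: tested at 20 µM; growth read once vehicle control cultures reached saturation at 30 °C; 1 = growth at the plate median or of vehicle wells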
Details: growth OD

Measured: normalized growth

CSCCC(N)C(=O)NC(CC(C)C)C(=O)NC(Cc1ccccc1)C(=O)O (configuration not stated)
inactive: S. cerevisiae deletion strains, locus YAL013W, strain DEP1, stronger effect = lower value 1.01 | S. cerevisiae deletion strains, locus YBR021W, strain FUR4, stronger effect = lower value 1.02 | S. cerevisiae deletion strains, locus YBR229C, strain ROT2, stronger effect = lower value 1.01 | S. cerevisiae deletion strains, locus YCL029C, strain bik1, stronger effect = lower value 0.987 | S. cerevisiae deletion strains, locus YDL035C, strain GPR1, stronger effect = lower value 1.02 | S. cerevisiae deletion strains, locus YDL074C, strain BRE1, stronger effect = lower value 1.05 | S. cerevisiae deletion strains, locus YDL101C, strain DUN1, stronger effect = lower value 1.02 | S. cerevisiae deletion strains, locus YDL134C, strain PPH21, stronger effect = lower value 1.02 | S. cerevisiae deletion strains, locus YDL185W, strain tfp1, stronger effect = lower value 1 | S. cerevisiae deletion strains, locus YDL192W, strain arf1, stronger effect = lower value 1 | S. cerevisiae deletion strains, locus YDR101C, strain arx1, stronger effect = lower value 0.994 | S. cerevisiae deletion strains, locus YDR150W, strain NUM1, stronger effect = lower value 1.02 | S. cerevisiae deletion strains, locus YDR162C, strain NBP2, stronger effect = lower value 1.02 | S. cerevisiae deletion strains, locus YDR318W, strain mcm21, stronger effect = lower value 0.978 | S. cerevisiae deletion strains, locus YDR388W, stronger effect = lower value 0.995 | S. cerevisiae deletion strains, locus YDR502C, strain sam2, stronger effect = lower value 1.01 | S. cerevisiae deletion strains, locus YEL061C, strain CIN8, stronger effect = lower value 1.01 | S. cerevisiae deletion strains, locus YER110C, stronger effect = lower value 0.994 | S. cerevisiae deletion strains, locus YER155C, strain BEM2, stronger effect = lower value 1.01 | S. cerevisiae deletion strains, locus YER167W, strain BCK2, stronger effect = lower value 1.02 | S. cerevisiae deletion strains, locus YGL078C, strain dbp3, stronger effect = lower value 0.987 | S. cerevisiae deletion strains, locus YGL086W, strain mad1, stronger effect = lower value 0.999 | S. cerevisiae deletion strains, locus YGL248W, strain PDE1, stronger effect = lower value 1.02 | S. cerevisiae deletion strains, locus YGR078C, strain PAC10, stronger effect = lower value 1.03 | S. cerevisiae deletion strains, locus YGR135W, strain pre9, stronger effect = lower value 1 | S. cerevisiae deletion strains, locus YGR229C, strain SMI1, stronger effect = lower value 1.04 | S. cerevisiae deletion strains, locus YGR252W, strain gcn5, stronger effect = lower value 0.956 | S. cerevisiae deletion strains, locus YHR030C, strain SLT2, stronger effect = lower value 1 and 1.02 | S. cerevisiae deletion strains, locus YHR079C, strain IRE1 (second series), stronger effect = lower value 0.988 | S. cerevisiae deletion strains, locus YHR079C, strain IRE1, stronger effect = lower value 1.01 | S. cerevisiae deletion strains, locus YHR094C, strain hxt1, stronger effect = lower value 0.996 | S. cerevisiae deletion strains, locus YHR129C, strain ARP1, stronger effect = lower value 1.01 | S. cerevisiae deletion strains, locus YHR200W, strain rpn10, stronger effect = lower value 0.995 | S. cerevisiae deletion strains, locus YIL066C, strain RNR3, stronger effect = lower value 1.01 | S. cerevisiae deletion strains, locus YIL073C, strain SPO22, stronger effect = lower value 1 | S. cerevisiae deletion strains, locus YIL125W, strain kgd1, stronger effect = lower value 1 | S. cerevisiae deletion strains, locus YIR030C, strain dcg1, stronger effect = lower value 0.998 | S. cerevisiae deletion strains, locus YJL095W, strain BCK1, stronger effect = lower value 1.04 and 0.991 | S. cerevisiae deletion strains, locus YJL134W, strain LCB3, stronger effect = lower value 1.01 | S. cerevisiae deletion strains, locus YJL168C, strain set2, stronger effect = lower value 0.998 | S. cerevisiae deletion strains, locus YJL187C, strain SWE1 (second series), stronger effect = lower value 1.02 | S. cerevisiae deletion strains, locus YJR043C, strain POL32, stronger effect = lower value 1 | S. cerevisiae deletion strains, locus YJR066W, strain TOR1, stronger effect = lower value 0.934 | S. cerevisiae deletion strains, locus YJR075W, strain HOC1, stronger effect = lower value 1.02 | S. cerevisiae deletion strains, locus YKL009W, strain mrt4, stronger effect = lower value 0.993 | S. cerevisiae deletion strains, locus YKL068W, stronger effect = lower value 0.987 | S. cerevisiae deletion strains, locus YKL085W, strain MDH1 (second series), stronger effect = lower value 1 | S. cerevisiae deletion strains, locus YKL085W, strain MDH1, stronger effect = lower value 1 | S. cerevisiae deletion strains, locus YKL190W, strain CNB1, stronger effect = lower value 1.01 | S. cerevisiae deletion strains, locus YKR001C, strain vps1, stronger effect = lower value 0.995 | S. cerevisiae deletion strains, locus YLR039C, strain RIC1, stronger effect = lower value 1.07 | S. cerevisiae deletion strains, locus YLR058C, strain SHM2, stronger effect = lower value 1.01 | S. cerevisiae deletion strains, locus YLR102C, strain apc9, stronger effect = lower value 0.994 | S. cerevisiae deletion strains, locus YLR113W, strain HOG1, stronger effect = lower value 0.988 | S. cerevisiae deletion strains, locus YLR262C, strain YPT6, stronger effect = lower value 1.04 | S. cerevisiae deletion strains, locus YLR268W, strain sec22, stronger effect = lower value 1.01 | S. cerevisiae deletion strains, locus YLR330W, strain CHS5, stronger effect = lower value 1.01 | S. cerevisiae deletion strains, locus YLR342W, strain FKS1 (second series), stronger effect = lower value 1.01 | S. cerevisiae deletion strains, locus YLR371W, strain rom2, stronger effect = lower value 1 | S. cerevisiae deletion strains, locus YLR418C, strain cdc73, stronger effect = lower value 1 | S. cerevisiae deletion strains, locus YML016C, strain PPZ1, stronger effect = lower value 1.01 | S. cerevisiae deletion strains, locus YML032C, strain rad52, stronger effect = lower value 0.989 | S. cerevisiae deletion strains, locus YML124C, strain tub3, stronger effect = lower value 0.995 | S. cerevisiae deletion strains, locus YMR078C, strain ctf18, stronger effect = lower value 0.987 | S. cerevisiae deletion strains, locus YMR223W, strain ubp8, stronger effect = lower value 0.995 | S. cerevisiae deletion strains, locus YMR263W, strain SAP30, stronger effect = lower value 1.03 | S. cerevisiae deletion strains, locus YMR307W, strain GAS1, stronger effect = lower value 0.996 | S. cerevisiae deletion strains, locus YNL067W, strain RPL9B, stronger effect = lower value 1.03 | S. cerevisiae deletion strains, locus YNL128W, strain TEP1, stronger effect = lower value 1.03 | S. cerevisiae deletion strains, locus YNL153C, strain GIM3, stronger effect = lower value 1.02 | S. cerevisiae deletion strains, locus YNL183C, strain NPR1, stronger effect = lower value 0.928 | S. cerevisiae deletion strains, locus YNL233W, strain BNI4, stronger effect = lower value 1.02 | S. cerevisiae deletion strains, locus YNL250W, strain rad50, stronger effect = lower value 1 | S. cerevisiae deletion strains, locus YNL271C, strain bni1, stronger effect = lower value 0.994 | S. cerevisiae deletion strains, locus YNL298W, strain CLA4, stronger effect = lower value 1 | S. cerevisiae deletion strains, locus YNL307C, strain MCK1, stronger effect = lower value 0.98 | S. cerevisiae deletion strains, locus YNL322C, strain KRE1, stronger effect = lower value 1.01 | S. cerevisiae deletion strains, locus YNR052C, strain pop2, stronger effect = lower value 0.996 | S. cerevisiae deletion strains, locus YOL006C, strain TOP1, stronger effect = lower value 1.11 | S. cerevisiae deletion strains, locus YOL012C, strain htz1 0.734 | S. cerevisiae deletion strains, locus YOL147C, strain pex11, stronger effect = lower value 0.996 | S. cerevisiae deletion strains, locus YOR061W, strain CKA2, stronger effect = lower value 1.02 | S. cerevisiae deletion strains, locus YOR069W, strain VPS5, stronger effect = lower value 1.01 | S. cerevisiae deletion strains, locus YOR136W, strain idh2, stronger effect = lower value 0.989 | S. cerevisiae deletion strains, locus YOR144C, strain elg1, stronger effect = lower value 0.998 | S. cerevisiae deletion strains, locus YOR184W, strain ser1, stronger effect = lower value 0.989 | S. cerevisiae deletion strains, locus YOR231W, strain MKK1, stronger effect = lower value 1 | S. cerevisiae deletion strains, locus YOR316C, strain cot1, stronger effect = lower value 0.998 | S. cerevisiae deletion strains, locus YPL055C, strain LGE1, stronger effect = lower value 1.06 | S. cerevisiae deletion strains, locus YPL241C, strain CIN2, stronger effect = lower value 1.01 | S. cerevisiae deletion strains, locus YPL256C, strain CLN2, stronger effect = lower value 1.01 | S. cerevisiae deletion strains, locus YPR119W, strain clb2, stronger effect = lower value 0.985 | S. cerevisiae deletion strains, locus YPR141C, strain kar3, stronger effect = lower value 0.993 | S. cerevisiae deletion strains, locus YPR163C, strain tif3, stronger effect = lower value 0.989 | S. cerevisiae deletion strains, locus YPR167C, strain met16, stronger effect = lower value 0.993 | S. cerevisiae deletion strains, strain wtn01, stronger effect = lower value 1.01 | S. cerevisiae strains, strain wild type, stronger effect = lower value 1.01
